This is one part of a sample in which the strongest signals are shown more often than they occur.
How the values were obtained:
Experiment in all cases: glycan array binding signal (z-score within array); higher = stronger binding
Conditions in all cases: glycan notation: IUPAC condensed, linker removed
[1] = target: GlcNAc(b1-2)Gal(b1-3)GalNAc
In short: (§1)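 Glycan array data came from 3228 arrays in the Consortium for Functional Glycomics database, and only arrays with an available protein sequence were kept. Glycan names were put into IUPAC-condensed notation, and columns mapping to the same glycan were averaged. The binding signal is a within-array Z-score, averaged across arrays of one protein sequence run at different concentrations or buffers and across linkers. A negative Z-score can be read as non-binding.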

[2] = target: GlcNAc(b1-2)[GlcNAc(b1-4)]Man(a1-3)[GlcNAc(b1-2)Man(a1-6)]Man(b1-4)GlcNAc(b1-4)GlcNAc
In short: as §1

[3] = target: GlcNAc(b1-2)[GlcNAc(b1-6)]Man(a1-6)[GlcNAc(b1-2)Man(a1-3)][GlcNAc(b1-4)]Man(b1-4)GlcNAc(b1-4)GlcNAc
In short: as §1

[4] = target: GlcNAc(b1-4)GlcNAc(b1-4)GlcNAc(b1-4)GlcNAc(b1-4)GlcNAc
In short: as §1

[5] = target: Man(a1-2)Man(a1-3)[Man(a1-2)Man(a1-6)]Man
In short: as §1

[6] = target: Man(a1-2)Man(a1-3)[Man(a1-2)Man(a1-6)]Man(a1-6)[Man(a1-2)Man(a1-2)Man(a1-3)]Man
In short: as §1

[7] = target: Man(a1-2)Man(a1-3)[Man(a1-2)Man(a1-6)]Man(a1-6)[Man(a1-2)Man(a1-2)Man(a1-3)]Man(b1-4)GlcNAc(b1-4)GlcNAc
In short: as §1

[8] = target: Neu5Ac(a2-3)Gal(b1-3)[Fuc(a1-4)]GlcNAc(b1-3)Gal(b1-3)[Fuc(a1-4)]GlcNAc
In short: as §1

[9] = target: Neu5Ac(a2-3)Gal(b1-4)GlcNAc(b1-2)Man(a1-3)[GlcNAc(b1-2)Man(b1-4)GlcNAc(b1-2)Man(a1-6)]Man(b1-4)GlcNAc(b1-4)GlcNAc
In short: as §1

[10] = target: Neu5Ac(a2-3)Gal(b1-4)GlcNAc(b1-3)GalNAc
In short: as §1

[11] = target: Neu5Ac(a2-3)Gal(b1-4)[Fuc(a1-3)]GlcNAc(b1-3)GalNAc
In short: as §1

[12] = target: Neu5Ac(a2-3)GalNAc(b1-4)GlcNAc
In short: as §1

[13] = target: Neu5Ac(a2-3)[Neu5Ac(a2-6)]GalNAc
In short: as §1

Neu5Ac(a2-6)Gal(b1-4)Glc = target: Neu5Ac(a2-6)Gal(b1-4)Glc
In short: as §1

[14] = target: Neu5Ac(a2-8)Neu5Ac(a2-8)Neu5Ac(a2-3)[GalNAc(b1-4)]Gal(b1-4)Glc
In short: as §1

[15] = target: Neu5Ac9Ac(a2-6)Gal(b1-4)GlcNAc
In short: as §1

B1: Latrophilin-3 (Homo sapiens), Q9HAR2 (protein)
chain: MWPSQLLIFMMLLAPIIHAFSRAPIPMAVVRRELSCESYPIELRCPGTDVIMIESANYGRTDDKICDSDPAQMENIRCYLPDAYKIMSQRCNNRTQCAVVAGPDVFPDPCPGTYKYLEVQYECVPYKVEQKVFLCPGLLKGVYQSEHLFESDHQSGAWCKDPLQASDKIYYMPWTPYRTDTLTEYSSKDDFIAGRPTTTYKLPHRVDGTGFVVYDGALFFNKERTRNIVKFDLRTRIKSGEAIIANANYHDTSPYRWGGKSDIDLAVDENGLWVIYATEQNNGKIVISQLNPYTLRIEGTWDTAYDKRSASNAFMICGILYVVKSVYEDDDNEATGNKIDYIYNTDQSKDSLVDVPFPNSYQYIAAVDYNPRDNLLYVWNNYHVVKYSLDFGPLDSRSGQAHHGQVSYISPPIHLDSELERPSVKDISTTGPLGMGSTTTSTTLRTTTLSPGRSTTPSVSGRRNRSTSTPSPAVEVLDDMTTHLPSASSQIPALEESCEAVEAREIMWFKTRQGQIAKQPCPAGTIGVSTYLCLAPDGIWDPQGPDLSNCSSPWVNHITQKLKSGETAANIARELAEQTRNHLNAGDITYSVRAMDQLVGLLDVQLRNLTPGGKDSAARSLNKAMVETVNNLLQPQALNAWRDLTTSDQLRAATMLLHTVEESAFVLADNLLKTDIVRENTDNIKLEVARLSTEGNLEDLKFPENMGHGSTIQLSANTLKQNGRNGEIRVAFVLYNNLGPYLSTENASMKLGTEALSTNHSVIVNSPVITAAINKEFSNKVYLADPVVFTVKHIKQSEENFNPNCSFWSYSKRTMTGYWSTQGCRLLTTNKTHTTCSCNHLTNFAVLMAHVEVKHSDAVHDLLLDVITWVGILLSLVCLLICIFTFCFFRGLQSDRNTIHKNLCISLFVAELLFLIGINRTDQPIACAVFAALLHFFFLAAFTWMFLEGVQLYIMLVEVFESEHSRRKYFYLVGYGMPALIVAVSAAVDYRSYGTDKVCWLRLDTYFIWSFIGPATLIIMLNVIFLGIALYKMFHHTAILKPESGCLDNIKSWVIGAIALLCLLGLTWAFGLMYINESTVIMAYLFTIFNSLQGMFIFIFHCVLQKKVRKEYGKCLRTHCCSGKSTESSIGSGKTSGSRTPGRYSTGSQSRIRRMWNDTVRKQSESSFITGDINSSASLNREGLLNNARDTSVMDTLPLNGNHGNSYSIASGEYLSNCVQIIDRGYNHNETALEKKILKELTSNYIPSYLNNHERSSEQNRNLMNKLVNNLGSGREDDAIVLDDATSFNHEESLGLELIHEESDAPLLPPRVYSTENHQPHHYTRRRIPQDHSESFFPLLTNEHTEDLQSPHRDSLYTSMPTLAGVAATESVTTSTQTEPPPAKCGDAEDVYYKSMPNLGSRNHVHQLHTYYQLGRGSSDGFIVPPNKDGTPPEGSSKGPAHLVTSL
- glycan array binding signal (z-score) [1]: 1.25
- glycan array binding signal (z-score) [2]: 0.886
- glycan array binding signal (z-score) [3]: -0.448
- glycan array binding signal (z-score) [4]: 0.111
- glycan array binding signal (z-score) [5]: -1.71
- glycan array binding signal (z-score) [6]: 0.047
- glycan array binding signal (z-score) [7]: 1.12
- glycan array binding signal (z-score) [8]: 6.27
- glycan array binding signal (z-score) [9]: 0.035
- glycan array binding signal (z-score) [10]: 0.708
- glycan array binding signal (z-score) [11]: 3.18
- glycan array binding signal (z-score) [12]: -0.972
- glycan array binding signal (z-score) [13]: -1.4
- glycan array binding signal (z-score) (Neu5Ac(a2-6)Gal(b1-4)Glc): 1.15
- glycan array binding signal (z-score) [14]: -1.01
- glycan array binding signal (z-score) [15]: -0.383

Reference: the supplement of paper PMC8728848
